Three compounds from PubChem BioAssay AID2638 (Johns Hopkins Ion Channel Center, 2010) can be followed below.

Each structure is given as a SMILES string. Active and inactive are the calls of the source.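 How the source made its calls: active means compound restoring hERG potassium channel current, after block by a reference inhibitor, at any concentration tried; inactive means no current restored at any concentration tried.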

In the assay the target is Voltage-gated inwardly rectifying potassium channel KCNH2 (Homo sapiens) (UniProt Q12809). The assay is described as follows: concentration dependence of hERG rescue from dofetilide, dose response, manual patch clamp, HEK293 cells (AID 2638). As to conditions: tail current; current remaining: measured here: rescue from 100 nM dofetilide block, at 50 µM, stronger effect = higher value unless noted; series mostly up to 100 µM; potentiation: at the top concentration. On the technique in general: hERG is a cardiac potassium channel; its block is linked to QT prolongation.
Voltage-gated inwardly rectifying potassium channel KCNH2 (Homo sapiens), sequence (Q12809 whole entry, looked up): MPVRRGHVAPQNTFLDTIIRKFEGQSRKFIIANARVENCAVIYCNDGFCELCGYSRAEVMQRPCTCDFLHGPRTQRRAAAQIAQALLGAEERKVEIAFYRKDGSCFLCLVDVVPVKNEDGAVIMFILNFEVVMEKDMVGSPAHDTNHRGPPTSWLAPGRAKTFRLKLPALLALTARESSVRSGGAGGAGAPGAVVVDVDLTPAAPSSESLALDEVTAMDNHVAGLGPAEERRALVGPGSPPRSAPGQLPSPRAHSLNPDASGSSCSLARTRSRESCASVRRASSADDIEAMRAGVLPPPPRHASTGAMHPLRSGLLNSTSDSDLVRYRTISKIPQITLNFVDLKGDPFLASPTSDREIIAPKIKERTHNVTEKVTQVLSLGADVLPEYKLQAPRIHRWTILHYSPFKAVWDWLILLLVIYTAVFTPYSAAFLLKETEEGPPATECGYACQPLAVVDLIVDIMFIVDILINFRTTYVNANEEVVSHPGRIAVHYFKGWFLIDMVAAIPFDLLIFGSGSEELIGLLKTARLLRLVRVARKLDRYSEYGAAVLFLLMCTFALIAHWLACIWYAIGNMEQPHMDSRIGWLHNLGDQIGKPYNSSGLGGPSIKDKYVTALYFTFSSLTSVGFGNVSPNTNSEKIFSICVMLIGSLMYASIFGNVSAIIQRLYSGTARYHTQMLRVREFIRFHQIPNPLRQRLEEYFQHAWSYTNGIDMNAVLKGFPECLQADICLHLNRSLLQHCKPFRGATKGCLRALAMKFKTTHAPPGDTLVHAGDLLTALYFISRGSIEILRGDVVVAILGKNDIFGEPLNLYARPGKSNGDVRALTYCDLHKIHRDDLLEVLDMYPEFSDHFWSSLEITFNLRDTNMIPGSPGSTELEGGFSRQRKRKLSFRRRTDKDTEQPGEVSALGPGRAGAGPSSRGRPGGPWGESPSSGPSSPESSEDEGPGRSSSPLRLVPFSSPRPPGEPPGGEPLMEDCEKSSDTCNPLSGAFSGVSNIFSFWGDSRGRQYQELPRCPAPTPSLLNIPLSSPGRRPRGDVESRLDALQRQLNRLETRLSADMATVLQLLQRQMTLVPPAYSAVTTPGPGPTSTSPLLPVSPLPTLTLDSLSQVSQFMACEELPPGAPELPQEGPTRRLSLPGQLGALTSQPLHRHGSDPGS
Take `O=C(COc1ccc2ccccc2c1Br)Nc1cccnc1`: the “potentiation” value is 383% (inactive) and the current remaining was found to be 1%.
`O=C(O)c1cc(Cl)ccc1Nc1nc2cc(Cl)ccc2o1`: the current remaining amounted to 4.15%.
Still for that read-out and setting: under `CCC1CCCCN1C(=S)NC(=O)c1cccs1` (centres undefined) stands 46.5% [measured here: rescue from 100 nM dofetilide block, at 10 µM, stronger effect = higher value].
